# A selection: hits, their analogues and other compounds. The true share with any hit is near 1.8%.
# GC-B act = human GC-B receptor activators, primary screen, HEK293 GC-B cells, cGMP TR-FRET, EC30 CNP; activation, % at 10 µM; Atrial natriuretic peptide receptor 2 (Homo sapiens), P20594; 0% at EC30 CNP, 100% saturating CNP; actives 0.11% (n = 370,000);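 active = activation at 10 µM reaching about 35% in either raw or pattern-adjusted values, limit read from the data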
# bovine MsrA act = bovine MsrA enzyme activators, primary screen, biochemical, absorbance, HTS. Methionine sulfoxide reductase A (Bos taurus). activation, % at 10.6 µM. purified bovine MsrA, absorbance read-out. actives 0.3% (n = 360,000); in the data active = activation above about 7.5%;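 note: 0% = vehicle and 100% = reference activator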
# GC-A act = GC-A stimulated cGMP production enhancers – HEK293 GC-A cells, cGMP TR-FRET, EC30 ANP, primary screen. AID 1671463, 2021. actives 0.14% (n = 370,000). Atrial natriuretic peptide receptor 1 (Homo sapiens), P16066. activation, % at 10 µM. 0% at EC30 ANP, 100% saturating ANP; in the data active = activation above about 40%
# MsrA inh = bovine MsrA enzyme inhibitors, primary screen, biochemical, absorbance, HTS; Methionine sulfoxide reductase A (Bos taurus); purified bovine MsrA, absorbance read-out; inhibition, % at 15.5 µM; actives 0.75% (n = 360,000);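 note: 0% = vehicle wells with enzyme and 100% = reference inhibitor wells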
# HTR2A ag = mouse Htr2a agonists via beta-arrestin recruitment, primary screen, cell-based, luminescence | 5-hydroxytryptamine receptor 2A (Mus musculus), P35363 | CHO-K1 mHTR2A beta-arrestin complementation; percent of 30 µM serotonin response | activation, % at 7.6 µM | actives 0.66% (n = 360,000) | AID 624169, 2012;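 active = activation above a run cutoff, the mean activation of all tested compounds plus 3 SD, cut at about 14% in these data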;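 note: 0% = plate median of compound wells and 100% = 30 µM serotonin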
# Target sequence (P35363 whole entry, looked up): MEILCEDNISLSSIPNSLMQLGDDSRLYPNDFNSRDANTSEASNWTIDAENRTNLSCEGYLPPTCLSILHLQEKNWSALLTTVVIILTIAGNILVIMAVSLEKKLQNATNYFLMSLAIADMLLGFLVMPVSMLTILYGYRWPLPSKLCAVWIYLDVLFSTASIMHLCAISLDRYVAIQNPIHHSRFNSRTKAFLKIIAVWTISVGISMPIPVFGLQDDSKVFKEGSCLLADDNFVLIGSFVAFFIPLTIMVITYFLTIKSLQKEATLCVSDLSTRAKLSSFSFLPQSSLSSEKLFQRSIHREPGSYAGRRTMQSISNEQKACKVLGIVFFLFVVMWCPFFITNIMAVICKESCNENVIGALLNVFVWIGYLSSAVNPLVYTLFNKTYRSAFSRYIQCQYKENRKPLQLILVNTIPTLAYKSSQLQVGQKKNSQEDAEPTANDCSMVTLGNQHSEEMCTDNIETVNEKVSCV
# MsrA activ conf = bovine MsrA activators, retest, confirmation, biochemical, absorbance, HTS; shares compounds with bovine MsrA act; activation, % at 10.6 µM; AID 602270, 2012; purified bovine MsrA, absorbance read-out; actives 12% (n = 1,000); in the data active = activation above about 4%;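 note: enzyme coupled to thioredoxin and thioredoxin reductase with NADPH; 0% = vehicle wells and 100% = reference activator wells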
# MOR ag counter = OPRM1 agonists via beta-arrestin recruitment, confirmation, counter-screen for mouse HTR2A agonist project, cell-based, luminescence, single concentration; shares compounds with HTR2A ag; U2OS OPRM1 beta-arrestin PathHunter; DMSO 0%, DAMGO 9.3 µM 100%; activation, % at 9.3 µM; actives 5.3% (n = 2,300); AID 624380, 2012;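 active = mean activation above the mean of DMSO-only wells plus 3 SD, cut at about 0.5% in these data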
# HTR2A ag conf = mouse HTR2A agonists, beta-arrestin recruitment, confirmation, cell-based, luminescence, CHO-K1 PathHunter, triplicate | shares compounds with HTR2A ag | activation, % at 7.6 µM | DMSO 0%, 30 µM serotonin 100% | actives 19% (n = 2,300);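 active = mean activation across triplicates above the hit threshold derived in the original primary screen, cut at about 15% in these data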
# MsrA conf = bovine MsrA inhibitors, retest, confirmation, biochemical, absorbance, HTS; shares compounds with MsrA inh; purified bovine MsrA, absorbance read-out; inhibition, % at 15.5 µM; actives 41% (n = 2,300); AID 651822, 2012;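 note: coupled to thioredoxin reductase with NADPH and selenocystamine and DMSO as substrate; 0% = vehicle only and 100% = full effect of reference inhibitor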
# Active calls of the source: *; / = no result shown. Cut-off read from the data, not from the text of the source, unless noted: active = inhibition above about 4.5%; inactive = the rest.
SMILES,GC-B act,bovine MsrA act,GC-A act,MsrA inh,HTR2A ag,MOR ag counter,HTR2A ag conf,others
COc1cc(O)c2c(c1)/C=C/C[C@H](O)[C@H](O)[C@@H](O)/C=C/C[C@H](C)OC2=O,-3,/,2,/,/,/,/,
O=c1[nH]c(=S)n(Cc2ccc(F)cc2)c(O)c1C=NCc1cccnc1,-3,-8,10,4.8*,-1,/,/,MsrA conf=4
C[C@]12CCC3C(CC[C@H]4C[C@@H](O)CC[C@]34C)C1C[C@@H](N)[C@@H]2O (stereo partly drawn),-1,-2,-4,0,-2,/,/,
CC[n+]1c(-c2ccccc2)c2cc(N)ccc2c2ccc(N)cc21,-12,9.2*,-13,44*,-7,/,/,MsrA activ conf=3;MsrA conf=49*
CCC(C)NC(=O)CCC(=O)OC1O[C@H]2OC3(C)CC[C@H]4[C@H](C)CCC(C1C)C24OO3 (stereo partly drawn),1,-1,-2,0,-4,/,/,
CN1C(=O)NC(=O)[C@]2(Cc3ccccc3N3CCN(c4ccccc4)CC32)C1=O (stereo partly drawn),0,-5,-5,1,17*,0,8,
O=C(/C=C/C=C/c1ccccc1)CC1(O)C(=O)Nc2ccccc21 (stereo not drawn),-2,-4,-3,7.2*,2,/,/,MsrA conf=5.6*
Cn1c(=O)cc(SCC(=O)N2CCC3(CC2)OCCO3)c2ccc(Cl)cc21,/,-6,/,3,16*,0,-1,
CC(=O)/C=C/c1ccccc1,5,0,5,-1,2,/,/,
CC(C)[C@@]1(NC(=O)[C@@H]2C[C@@H]3c4cccc5[nH]cc(c45)C[C@H]3N(C)C2)O[C@@]2(O)[C@@H]3CCCN3C(=O)[C@H](Cc3ccccc3)N2C1=O,-9,-2,-12,0,30*,0,83*,
COC(=O)C1=C(c2cccc(OCc3ccccc3)c2)C[C@@H]2CC[C@H]1N2C(=O)NCCCOC(C)C,6,0,-1,1,-3,/,/,
COc1ccc2nc(-c3ccc(CN4CCC(n5nnc6ccccc65)CC4)cc3)c(-c3ccccc3)nc2c1,10,/,-2,3,/,/,/,
CC(C)(C)c1cc([N+](=O)[O-])cc(C(C)(C)C)c1O,4,/,2,22*,/,/,/,MsrA conf=18*
c1ccc(-c2ccc3c(c2)CNCc2cnnn2-3)cc1,4,-3,0,1,2,/,/,
O=c1[nH]c(=S)n(C2CC2)c(O)c1C=NCC1CCCO1 (stereo not drawn),-11,-7,-1,6.2*,1,/,/,MsrA conf=3
COc1ccc(Cn2c(O)c(/C=N/NC(=O)c3ccccc3O)c(=O)[nH]c2=O)cc1,0,-4,-4,6.2*,-1,/,/,MsrA conf=5.4*
O=c1[nH]c(=S)n(Cc2ccc(F)cc2)c(O)c1C=NCC1CCCO1 (stereo not drawn),4,-4,4,5.7*,-3,/,/,MsrA conf=3
Fc1ccc(CNCCc2c[nH]c3ccccc23)cc1,-17,-1,-18,1,6,/,/,
CCc1cc(OC)c(CCN)cc1OC,0,/,0,0,/,/,/,
CCC(c1nnnn1Cc1ccccc1)N1CCC(n2c(=O)[nH]c3ccccc32)CC1 (stereo not drawn),3,-1,-6,0,7,/,/,
S=P(N1CCCCCC1)(N1CC1)N1CC1,7,-1,-1,0,-1,/,/,
Cn1cc(C(O)CN2CCCCC2)c2ccccc21 (stereo not drawn),2,-3,1,-1,-6,/,/,
C=CCn1c(O)c(/C=C/C=Nc2ccccc2)c(=O)[nH]c1=O,2,0,7,5.7*,0,/,/,MsrA conf=1
Nc1cc(N2CCNCC2)ccc1[N+](=O)[O-],-1,-4,0,1,42*,0,28*,

# Bioassay records deposited in PubChem by several laboratories.
